Data reported in PubChem BioAssay (EPA / NIEHS).
Inconclusive results are not listed. The source made the active and inactive calls. Rule for the calls, unless noted: active = hit-call score of the fitted dose curve at least 0.9, where 1 is the maximum; inconclusive = response in the unintended direction; inactive = score below 0.9.

Tests used:
[1] = biological target: human RAR-related Orphan Receptor gamma (RORg), RORC (gene 6097) (UniProt P51449); assay: ATG_RORg_TRANS: Attagene TRANS-FACTORIAL HepG2 Assay for human RAR-related Orphan Receptor gamma (RORg) (AID 2283011)
human RAR-related Orphan Receptor gamma (RORg), RORC (gene 6097), sequence (P51449 whole entry, looked up, the tested form may be a part): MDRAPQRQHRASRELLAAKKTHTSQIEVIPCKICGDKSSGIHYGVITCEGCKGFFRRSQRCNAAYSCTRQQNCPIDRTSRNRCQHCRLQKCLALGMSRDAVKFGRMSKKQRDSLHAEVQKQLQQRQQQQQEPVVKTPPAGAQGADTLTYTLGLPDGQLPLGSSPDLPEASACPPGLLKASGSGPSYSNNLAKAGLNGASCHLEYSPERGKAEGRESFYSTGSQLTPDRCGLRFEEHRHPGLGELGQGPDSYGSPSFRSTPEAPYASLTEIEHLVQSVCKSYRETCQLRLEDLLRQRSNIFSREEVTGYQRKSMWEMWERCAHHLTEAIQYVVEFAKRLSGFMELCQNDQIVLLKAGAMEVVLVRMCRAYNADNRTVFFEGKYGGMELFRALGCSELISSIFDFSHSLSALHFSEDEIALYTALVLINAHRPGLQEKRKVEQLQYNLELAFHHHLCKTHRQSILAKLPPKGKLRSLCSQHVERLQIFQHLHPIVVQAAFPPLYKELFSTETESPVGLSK
How it was run: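 Transient MRTU transfection of HepG2 (TRANS format, exogenous NR-Gal4 chimera). 24 h dosing. Total RNA → oligo(dT) RT → PCR → 6-FAM labelling → HpaI cut → CE. Gain vs DMSO.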

[2] = biological target: Retinoic acid receptor RXR-alpha (Homo sapiens) (UniProt P19793); assay: ATG_RXRa_TRANS: Attagene TRANS-FACTORIAL HepG2 Assay for human Retinoid X Receptor alpha (RXRa) (AID 2283012)
Retinoic acid receptor RXR-alpha (Homo sapiens), sequence (P19793 whole entry, looked up, the tested form may be a part): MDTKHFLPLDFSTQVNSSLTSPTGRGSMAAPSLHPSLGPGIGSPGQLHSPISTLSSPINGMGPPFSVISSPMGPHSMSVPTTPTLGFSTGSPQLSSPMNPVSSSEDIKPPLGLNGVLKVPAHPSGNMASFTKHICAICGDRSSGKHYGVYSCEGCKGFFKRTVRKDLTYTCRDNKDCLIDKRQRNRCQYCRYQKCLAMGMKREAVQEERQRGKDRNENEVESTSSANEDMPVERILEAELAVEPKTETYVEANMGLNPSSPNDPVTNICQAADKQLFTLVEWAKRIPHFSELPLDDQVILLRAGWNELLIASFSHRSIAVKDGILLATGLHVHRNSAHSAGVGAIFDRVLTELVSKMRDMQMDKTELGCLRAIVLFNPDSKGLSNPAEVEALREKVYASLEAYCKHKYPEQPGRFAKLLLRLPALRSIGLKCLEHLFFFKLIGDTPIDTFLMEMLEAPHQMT
How it was run: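 Chimeric NR-GAL4 trans-activation in HepG2, 24 h treatment; reporter transcripts quantified by fluorescence on capillary electrophoresis, analysed for upward change from DMSO.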

[3] = biological target: human Retinoid X Receptor beta (RXRb), RXRB (gene 6257) (UniProt P28702); assay: ATG_RXRb_TRANS: Attagene TRANS-FACTORIAL HepG2 Assay for human Retinoid X Receptor beta (RXRb) (AID 2283013)
human Retinoid X Receptor beta (RXRb), RXRB (gene 6257), sequence (P28702 whole entry, looked up, the tested form may be a part): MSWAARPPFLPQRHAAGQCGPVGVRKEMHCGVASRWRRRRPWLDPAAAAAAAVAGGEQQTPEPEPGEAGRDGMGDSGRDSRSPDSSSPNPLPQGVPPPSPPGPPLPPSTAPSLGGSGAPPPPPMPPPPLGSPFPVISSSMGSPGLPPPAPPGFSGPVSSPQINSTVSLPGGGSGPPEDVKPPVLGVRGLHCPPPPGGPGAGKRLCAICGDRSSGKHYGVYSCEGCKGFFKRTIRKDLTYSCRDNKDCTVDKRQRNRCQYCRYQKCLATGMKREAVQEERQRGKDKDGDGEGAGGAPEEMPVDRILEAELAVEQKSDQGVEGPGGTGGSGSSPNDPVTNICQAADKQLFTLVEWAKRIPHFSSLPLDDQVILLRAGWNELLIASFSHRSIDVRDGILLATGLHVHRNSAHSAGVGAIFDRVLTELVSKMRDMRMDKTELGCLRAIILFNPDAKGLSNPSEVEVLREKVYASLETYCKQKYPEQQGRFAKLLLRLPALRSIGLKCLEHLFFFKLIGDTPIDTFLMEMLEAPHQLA
How it was run: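 After a 24 h incubation with test chemical, transfected HepG2 cells carrying NR-Gal4 fusions and GAL4-UAS reporter transcription units yield RNA whose reporter cDNA is FAM-labelled, HpaI-cut and sized by capillary electrophoresis; increases over DMSO are scored.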

[4] = biological target: human Vitamin D Receptor (VDR), VDR (gene 7421) (UniProt P11473); assay: ATG_VDR_TRANS: Attagene TRANS-FACTORIAL HepG2 Assay for human Vitamin D Receptor (VDR) (AID 2283022)
human Vitamin D Receptor (VDR), VDR (gene 7421), sequence (P11473 whole entry, looked up, the tested form may be a part): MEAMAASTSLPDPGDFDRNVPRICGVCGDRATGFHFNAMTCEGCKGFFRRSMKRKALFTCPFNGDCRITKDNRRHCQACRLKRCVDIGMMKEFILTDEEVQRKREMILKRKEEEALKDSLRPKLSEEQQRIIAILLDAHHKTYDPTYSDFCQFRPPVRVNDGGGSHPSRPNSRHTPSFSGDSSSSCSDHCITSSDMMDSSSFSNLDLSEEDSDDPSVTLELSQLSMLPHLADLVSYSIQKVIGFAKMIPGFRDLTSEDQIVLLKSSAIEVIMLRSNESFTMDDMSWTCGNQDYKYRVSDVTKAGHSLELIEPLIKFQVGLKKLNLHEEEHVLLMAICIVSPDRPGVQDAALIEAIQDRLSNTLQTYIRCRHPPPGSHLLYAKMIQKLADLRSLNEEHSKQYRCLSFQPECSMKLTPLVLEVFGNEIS
How it was run: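 RT-PCR/capillary electrophoresis read-out of reporter mRNA induction in transiently transfected HepG2; 24 h dosing; chimeric NR-Gal4 (TRANS format); gain-of-signal fit against DMSO baseline.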

[5] = biological target: human Thyroid Receptor alpha (THRa1), THRA (gene 7067) (UniProt P10827); assay: ATG_THRa1_TRANS: Attagene TRANS-FACTORIAL HepG2 Assay for human Thyroid Receptor alpha (THRa1) (AID 2283014)
human Thyroid Receptor alpha (THRa1), THRA (gene 7067), sequence (P10827 whole entry, looked up, the tested form may be a part): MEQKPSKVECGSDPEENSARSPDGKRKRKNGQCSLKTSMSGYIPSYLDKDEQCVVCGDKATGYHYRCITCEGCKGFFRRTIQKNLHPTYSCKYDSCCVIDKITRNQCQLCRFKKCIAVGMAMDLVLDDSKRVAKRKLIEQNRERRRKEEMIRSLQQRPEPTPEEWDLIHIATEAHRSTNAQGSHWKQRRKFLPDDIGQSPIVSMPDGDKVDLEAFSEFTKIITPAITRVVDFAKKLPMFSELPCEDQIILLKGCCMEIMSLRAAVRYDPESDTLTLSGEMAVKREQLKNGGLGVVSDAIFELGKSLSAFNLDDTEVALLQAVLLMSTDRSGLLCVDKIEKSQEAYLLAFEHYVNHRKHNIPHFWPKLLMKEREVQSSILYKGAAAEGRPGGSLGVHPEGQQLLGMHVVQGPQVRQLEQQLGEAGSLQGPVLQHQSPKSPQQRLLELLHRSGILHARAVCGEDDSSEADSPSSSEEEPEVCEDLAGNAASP
How it was run: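 Transient HepG2 transfection, NR-Gal4 chimera driving GAL4-UAS reporters; 24 h compound exposure; total RNA, oligo(dT) RT, PCR, fluorescent primer extension, capillary electrophoresis. Upward direction vs DMSO control.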

[6] = read-out: E-selectin (Homo sapiens) (UniProt P16581); assay: BSK_3C_Eselectin: BioMAP Diversity Plus: 3C Assay for Eselectin Biomarker Activity (AID 2283015; active = hit-call score of the fitted dose curve at least 0.9, where 1 is the maximum; inactive = score below 0.9;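 note: cell surface E-selectin protein quantified by ELISA 24 h after dosing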); details: primary human endothelial cells (HUVEC); actives raise or lower the signal
How it was run: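 HUVEC, 3C stimulation; compound exposure 24 h; E-selectin by ELISA; gain- or loss-of-signal fitted bidirectionally vs DMSO baseline.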

[7] = read-out: Interleukin-1 alpha (IL1a), IL1A (gene 3552); assay: BSK_BE3C_IL1a: BioMAP Diversity Plus: BE3C Assay for Interleukin-1 alpha (IL1a) Biomarker Activity (AID 2283016; active = hit-call score of the fitted dose curve at least 0.9, where 1 is the maximum; inactive = score below 0.9); details: primary human bronchial epithelial cells; actives raise or lower the signal
How it was run: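 Measured in human lung primary bronchial epithelial cells: IL-1a by ELISA at 24 h after dosing, with bidirectional fitting against DMSO.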

[8] = read-out: Monocyte Chemoattractant Protein-1 (MCP1), CCL2 (gene 6347); assay: BSK_3C_MCP1: BioMAP Diversity Plus: 3C Assay for Monocyte Chemoattractant Protein-1 (MCP1) Biomarker Activity (AID 2283017; active = hit-call score of the fitted dose curve at least 0.9, where 1 is the maximum; inactive = score below 0.9); details: primary human endothelial cells (HUVEC); actives raise or lower the signal
How it was run: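 HUVEC, 3C system; 24 h chemical exposure; MCP-1 by ELISA; bidirectional curve fit vs DMSO baseline.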

[9] = read-out: Monocyte Chemoattractant Protein-1 (MCP1), CCL2 (gene 6347); assay: BSK_4H_MCP1: BioMAP Diversity Plus: 4H Assay for Monocyte Chemoattractant Protein-1 (MCP1) Biomarker Activity (AID 2283018; active = hit-call score of the fitted dose curve at least 0.9, where 1 is the maximum; inactive = score below 0.9); details: primary human endothelial cells (HUVEC); actives raise or lower the signal
How it was run: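 Primary human umbilical vein endothelium is exposed to chemical for 24 h before MCP-1 is assayed by ELISA. Concentration-response fitted bidirectionally relative to DMSO.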

[10] = read-out: Human Leukocyte Antigen - DR isotype (HLADR), HLA-DRA (gene 3122); assay: BSK_3C_HLADR: BioMAP Diversity Plus: 3C Assay for Human Leukocyte Antigen - DR isotype (HLADR) Biomarker Activity (AID 2283019; active = hit-call score of the fitted dose curve at least 0.9, where 1 is the maximum; inactive = score below 0.9;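 note: ELISA of cell-surface HLA-DR on HUVEC 24 h after dosing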); details: primary human endothelial cells (HUVEC); actives raise or lower the signal
How it was run: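 HUVEC, 3C stimulation, 24 h post-dose; HLA-DR by ELISA; bidirectional curve fit vs DMSO baseline; gain or loss of signal scored.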

[11] = read-out: Interleukin-8 (IL8), CXCL8 (gene 3576); assay: BSK_3C_IL8: BioMAP Diversity Plus: 3C Assay for Interleukin-8 (IL8) Biomarker Activity (AID 2283020; active = hit-call score of the fitted dose curve at least 0.9, where 1 is the maximum; inactive = score below 0.9); details: primary human endothelial cells (HUVEC); actives raise or lower the signal
How it was run: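 Using DMSO-treated wells as the baseline, bidirectional curve fitting was applied to ELISA-measured IL-8 from human umbilical vein endothelial cultures sampled 24 h after compound addition.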

[12] = read-out: Monokine induced gamma interferon (MIG), CXCL9 (gene 4283); assay: BSK_3C_MIG: BioMAP Diversity Plus: 3C Assay for Monokine induced gamma interferon (MIG) Biomarker Activity (AID 2283021; active = hit-call score of the fitted dose curve at least 0.9, where 1 is the maximum; inactive = score below 0.9); details: primary human endothelial cells (HUVEC); actives raise or lower the signal
How it was run: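 ELISA-measured MIG in dosed HUVEC 3C cultures at 24 h, analysed by bidirectional fitting with DMSO defining baseline activity.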

[13] = BSK_3C_SRB: Viability Assessment in the BioMAP Diversity Plus: 3C Assay (AID 2283023; active = hit-call score of the fitted dose curve at least 0.9, where 1 is the maximum; inactive = score below 0.9;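 note: fitted both ways against DMSO so a hit may be signal rise or drop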); details: primary human endothelial cells (HUVEC)
How it was run: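 HUVEC, 24 h post-dose; 10% TCA fix, 0.1% SRB stain, A560 nm. Bidirectional curve fit vs DMSO negative control.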

[14] = read-out: Matrix Metallopeptidase 1 (MMP1), MMP1 (gene 4312); assay: BSK_BE3C_MMP1: BioMAP Diversity Plus: BE3C Assay for Matrix Metallopeptidase 1 (MMP1) Biomarker Activity (AID 2283024; active = hit-call score of the fitted dose curve at least 0.9, where 1 is the maximum; inactive = score below 0.9); details: primary human bronchial epithelial cells; actives raise or lower the signal
How it was run: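 In this multiplexed primary-cell system, human bronchial epithelium received chemicals for 24 h before an ELISA for MMP1. Values reflect bidirectional fits normalised to the DMSO baseline.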

[15] = BSK_3C_Vis: BioMAP Diversity Plus: 3C Assay for Morphology Visualization (AID 2283025; active = hit-call score of the fitted dose curve at least 0.9, where 1 is the maximum; inactive = score below 0.9;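 note: fitted both ways so gain or loss versus DMSO counts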;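 for AC50: light microscopy image of cell morphology used as background control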); details: primary human endothelial cells (HUVEC)
How it was run: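 Light-microscopy morphology readout, 24 h exposure, human primary umbilical vein endothelium; analysed relative to DMSO with bidirectional fitting.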

[16] = read-out: Pselectin, SELP (gene 6403); assay: BSK_4H_Pselectin: BioMAP Diversity Plus: 4H Assay for Pselectin Biomarker Activity (AID 2283026; active = hit-call score of the fitted dose curve at least 0.9, where 1 is the maximum; inactive = score below 0.9); details: primary human endothelial cells (HUVEC); actives raise or lower the signal
How it was run: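 Bidirectional fits against DMSO gave the endpoint. Cells: primary human umbilical vein endothelium, chemical-treated for 24 h before ELISA detection of P-selectin.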

[17] = BSK_4H_SRB: Viability Assessment in the BioMAP Diversity Plus: 4H Assay (AID 2283027; active = hit-call score of the fitted dose curve at least 0.9, where 1 is the maximum; inactive = score below 0.9;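 note: cells exposed to compound for 24 h before staining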); details: primary human endothelial cells (HUVEC)
How it was run: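 Cytotoxicity read-out in primary human endothelial cells: after 24 h compound exposure, cells were TCA-fixed (10%), stained with 0.1% SRB and absorbance taken at 560 nm. Values fitted in both directions relative to DMSO.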

[18] = read-out: Thrombomodulin, THBD (gene 7056); assay: BSK_3C_Thrombomodulin: BioMAP Diversity Plus: 3C Assay for Thrombomodulin Biomarker Activity (AID 2283029; active = hit-call score of the fitted dose curve at least 0.9, where 1 is the maximum; inactive = score below 0.9); details: primary human endothelial cells (HUVEC); actives raise or lower the signal
How it was run: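 In a multiplexed primary-cell system, human umbilical vein endothelium received chemical and was assayed 24 h later for thrombomodulin by ELISA. Parallel cultures were SRB-stained (0.1% SRB after 10% TCA fixation, read at 560 nm) to flag cytotoxicity.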

[19] = read-out: Urokinase-type plasminogen activator receptor (uPAR), PLAUR (gene 5329); assay: BSK_4H_uPAR: BioMAP Diversity Plus: 4H Assay for Urokinase-type plasminogen activator receptor (uPAR) Biomarker Activity (AID 2283030; active = hit-call score of the fitted dose curve at least 0.9, where 1 is the maximum; inactive = score below 0.9); details: primary human endothelial cells (HUVEC); actives raise or lower the signal
How it was run: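 HUVEC, 24 h post-dose; uPAR by ELISA; bidirectional fit vs DMSO baseline.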

Measured: AC50

E-selectin (Homo sapiens), sequence (P16581 whole entry, looked up): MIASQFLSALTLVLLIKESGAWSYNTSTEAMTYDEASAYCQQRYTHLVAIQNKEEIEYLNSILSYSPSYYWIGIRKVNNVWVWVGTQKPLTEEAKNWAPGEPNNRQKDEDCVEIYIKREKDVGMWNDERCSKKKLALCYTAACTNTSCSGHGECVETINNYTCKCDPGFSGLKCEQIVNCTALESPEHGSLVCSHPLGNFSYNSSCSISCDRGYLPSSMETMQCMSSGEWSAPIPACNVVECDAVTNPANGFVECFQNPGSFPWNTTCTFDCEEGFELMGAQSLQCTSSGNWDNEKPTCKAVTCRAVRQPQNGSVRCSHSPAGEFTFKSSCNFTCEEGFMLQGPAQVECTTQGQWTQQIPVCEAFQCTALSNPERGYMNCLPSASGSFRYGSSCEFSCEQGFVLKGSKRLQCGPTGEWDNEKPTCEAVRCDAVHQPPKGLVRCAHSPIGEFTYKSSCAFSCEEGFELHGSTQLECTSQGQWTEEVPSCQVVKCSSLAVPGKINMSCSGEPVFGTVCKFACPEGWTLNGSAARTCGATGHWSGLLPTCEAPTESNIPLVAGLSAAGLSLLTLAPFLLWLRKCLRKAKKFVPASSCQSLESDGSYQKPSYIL

Cc1cccc(C)c1C
inactive: [1] | [2]

CC1=CCC2C(C1)C2(C)C (stereo not given)
inactive: [1] | [2] | [3] | [4]

CSc1nnc(C(C)(C)C)c(=O)[nH]1
inactive: [1] | [2]

CCCCOCCOCCSC#N
inactive: [1] | [2] | [3] | [4]

CCCCCCCCCCCCCCCC(=O)OC[C@H](O)[C@H]1OC(=O)C(O)=C1O
inactive: [1] | [2] | [3] | [5] | [4]

O=C(O)CN(CCN(CC(=O)O)CC(=O)O)CCN(CC(=O)O)CC(=O)O
inactive: [1] | [2]

C/C=C(\C)C(=O)OCc1ccccc1
inactive: [1] | [2] | [3] | [4]

COc1cc(C)cc(O)c1
inactive: [1] | [2] | [3]

O=C=NC1CCC(CC2CCC(N=C=O)CC2)CC1 (stereo not given)
active: [15] 37.5 µM
not listed: [5]
inactive: all other assays above

O=C(O)Cc1cccc2ccccc12
inactive: [1] | [2] | [3]

COc1ccnc(CS(=O)c2nc3cc(OC(F)F)ccc3[nH]2)c1OC (stereo not given)
inactive: [1] | [2] | [3]

CC(=O)Nc1ccccc1O
not listed: [5]
inactive: all other assays above

[Ca+2]
inactive: [1] | [2]

C=CC(=O)OCCn1c(=O)n(CCOC(=O)C=C)c(=O)n(CCOC(=O)C=C)c1=O
inactive: [1] | [2]

CC(CC(C)(C)C)CC(C)(C)CC(C)(C)C (stereo not given)
inactive: [1] | [2] | [3]

CCCC(=O)c1cc(O)c(O)cc1O
inactive: [1]

S=C(S)NCCNC(=S)S
inactive: [1] | [2]

CCCCCCCCCCCCCOS(=O)(=O)O
inactive: [1]

COC(=O)OC
inactive: [1] | [2] | [3] | [4]

NC(=O)c1ccccc1Cl
inactive: [1] | [2]

CC(C)=CCC[C@](C)(O)[C@@H]1CC=C(C)CC1
inactive: [1] | [2] | [3] | [4]

CCCCCOC(=O)CCC
inactive: [1] | [2] | [3]

CCCCCCOC(=O)CC
inactive: [1] | [2] | [3] | [5]

C=CC(C)(CCC=C(C)C)OC=O (stereo not given)
inactive: [1]

COC(C)CCO (stereo not given)
inactive: [1] | [5] | [4]
active: [2] 53.7 µM | [3] 4.07 µM

CC(=O)C(=O)O
inactive: [1] | [2] | [3]
